Consider 33 sequences from paper doi:10.1101/2024.03.05.583629.

The target in experiment [1] is pT7_6His-AlfaTag-HOXD13 (human, UniProt P35453 263-343). The experiment in a line: PADIT-seq. The note with it: dsDNA, one strand shown.
Experiment [2] addresses pT7_6His-AlfaTag-ZIF268 (human, UniProt P18146 335-423). The experiment in a line: PADIT-seq. The note with it: dsDNA, one strand shown.

Sequence of pT7_6His-AlfaTag-HOXD13 (P35453 263-343): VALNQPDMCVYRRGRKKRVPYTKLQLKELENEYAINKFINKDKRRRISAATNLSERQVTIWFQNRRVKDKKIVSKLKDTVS

Turning to “CTCGAGGATATCAAGATCTGGCCTCGGCTGCGTAAAAGGAACCTCTAGCTAGCCGACTCACTATAGGGATAATCGCCCTGAGCAAAGACC”, in experiment [1], the binding signal turned out to be 1.22 ± 0.0881 log2FC.

As for “CTCGAGGATATCAAGATCTGGCCTCGGCCCCTGGGCGGGAACCTCTAGCTAGCCGACTCACTATAGGGATAATCGCCCTGAGCAAAGACC”, the binding signal in experiment [1] is -0.981 ± 0.122 log2FC. On the same count and under the same terms, in the case of “CTCGAGGATATCAAGATCTGGCCTCGGCCTTTTACTGGGAACCTCTAGCTAGCCGACTCACTATAGGGATAATCGCCCTGAGCAAAGACC” it was 2.53 ± 0.0719 log2FC. The same measure, in the same setting: in the case of “CTCGAGGATATCAAGATCTGGCCTCGGCTACCTAAAAGGAACCTCTAGCTAGCCGACTCACTATAGGGATAATCGCCCTGAGCAAAGACC” it was -0.459 ± 0.127 log2FC. Still for that read-out and setting: in the case of “CTCGAGGATATCAAGATCTGGCCTCGGCTTTTTATAGGGAACCTCTAGCTAGCCGACTCACTATAGGGATAATCGCCCTGAGCAAAGACC” it was 3.37 ± 0.0926 log2FC; in that of “CTCGAGGATATCAAGATCTGGCCTCGGCCTTTTAAATGGAACCTCTAGCTAGCCGACTCACTATAGGGATAATCGCCCTGAGCAAAGACC”, 2.36 ± 0.0747 log2FC. Take “CTCGAGGATATCAAGATCTGGCCTCGGCCGCATCCGCGGAACCTCTAGCTAGCCGACTCACTATAGGGATAATCGCCCTGAGCAAAGACC”: the binding signal in experiment [1] is -0.957 ± 0.122 log2FC. Same read-out and setting: in the case of “CTCGAGGATATCAAGATCTGGCCTCGGCTTTTTAGTCGGAACCTCTAGCTAGCCGACTCACTATAGGGATAATCGCCCTGAGCAAAGACC” it was -0.553 ± 0.126 log2FC.

With “CTCGAGGATATCAAGATCTGGCCTCGGCTTTTTAACGGGAACCTCTAGCTAGCCGACTCACTATAGGGATAATCGCCCTGAGCAAAGACC”, in experiment [1], the binding signal came to 1.89 ± 0.0968 log2FC. Still for that read-out and setting: in the case of “CTCGAGGATATCAAGATCTGGCCTCGGCACCTTAAAAGGAACCTCTAGCTAGCCGACTCACTATAGGGATAATCGCCCTGAGCAAAGACC” it was 0.52 ± 0.102 log2FC; in that of “CTCGAGGATATCAAGATCTGGCCTCGGCGTTCTAAAAGGAACCTCTAGCTAGCCGACTCACTATAGGGATAATCGCCCTGAGCAAAGACC”, -0.197 ± 0.0802 log2FC; in that of “CTCGAGGATATCAAGATCTGGCCTCGGCCTTTTATGAGGAACCTCTAGCTAGCCGACTCACTATAGGGATAATCGCCCTGAGCAAAGACC”, 3.45 ± 0.0923 log2FC.

In experiment [1], “CTCGAGGATATCAAGATCTGGCCTCGGCGTTTTACAAGGAACCTCTAGCTAGCCGACTCACTATAGGGATAATCGCCCTGAGCAAAGACC” yielded a binding signal of 3.54 ± 0.0799 log2FC. In experiment [1], “CTCGAGGATATCAAGATCTGGCCTCGGCATTTTAACAGGAACCTCTAGCTAGCCGACTCACTATAGGGATAATCGCCCTGAGCAAAGACC” returned a binding signal of 2.07 ± 0.0923 log2FC. Same read-out and setting: the figure for “CTCGAGGATATCAAGATCTGGCCTCGGCGTTTTAATTGGAACCTCTAGCTAGCCGACTCACTATAGGGATAATCGCCCTGAGCAAAGACC” is 2.42 ± 0.0771 log2FC.

In the case of “CTCGAGGATATCAAGATCTGGCCTCGGCCCGATAAAAGGAACCTCTAGCTAGCCGACTCACTATAGGGATAATCGCCCTGAGCAAAGACC”, in experiment [1], the binding signal amounted to 1.27 ± 0.0909 log2FC. Same read-out and setting: the figure for “CTCGAGGATATCAAGATCTGGCCTCGGCCTTTTAAAGGGAACCTCTAGCTAGCCGACTCACTATAGGGATAATCGCCCTGAGCAAAGACC” is 2.37 ± 0.0692 log2FC; for “CTCGAGGATATCAAGATCTGGCCTCGGCTTTTTATTAGGAACCTCTAGCTAGCCGACTCACTATAGGGATAATCGCCCTGAGCAAAGACC” it is 3.3 ± 0.0796 log2FC. On the same count and under the same terms, in the case of “CTCGAGGATATCAAGATCTGGCCTCGGCTAACTAAAAGGAACCTCTAGCTAGCCGACTCACTATAGGGATAATCGCCCTGAGCAAAGACC” it was -0.24 ± 0.119 log2FC; in that of “CTCGAGGATATCAAGATCTGGCCTCGGCTTTTTAAAAGGAACCTCTAGCTAGCCGACTCACTATAGGGATAATCGCCCTGAGCAAAGACC”, 2.52 ± 0.0678 log2FC. “CTCGAGGATATCAAGATCTGGCCTCGGCTTTCCACGCGGAACCTCTAGCTAGCCGACTCACTATAGGGATAATCGCCCTGAGCAAAGACC”: in experiment [1], the binding signal was -0.793 ± 0.11 log2FC. Still for that read-out and setting: in the case of “CTCGAGGATATCAAGATCTGGCCTCGGCCGCTTAAAAGGAACCTCTAGCTAGCCGACTCACTATAGGGATAATCGCCCTGAGCAAAGACC” it was 0.46 ± 0.0911 log2FC.

As to “CTCGAGGATATCAAGATCTGGCCTCGGCTTTTTATGAGGAACCTCTAGCTAGCCGACTCACTATAGGGATAATCGCCCTGAGCAAAGACC”, in experiment [1], the binding signal is 3.46 ± 0.0792 log2FC. With “CTCGAGGATATCAAGATCTGGCCTCGGCATTTTACTGGGAACCTCTAGCTAGCCGACTCACTATAGGGATAATCGCCCTGAGCAAAGACC”, the binding signal in experiment [1] was 2.8 ± 0.0813 log2FC. As for “CTCGAGGATATCAAGATCTGGCCTCGGCTTTTTAGTGGGAACCTCTAGCTAGCCGACTCACTATAGGGATAATCGCCCTGAGCAAAGACC”, the binding signal turned out to be 1.59 ± 0.0858 log2FC in experiment [1] and 0.00131 ± 0.0904 log2FC in experiment [2]. For “CTCGAGGATATCAAGATCTGGCCTCGGCAGTGTAAAAGGAACCTCTAGCTAGCCGACTCACTATAGGGATAATCGCCCTGAGCAAAGACC”, the results for the binding signal in experiment [1] and in experiment [2] were 0.712 ± 0.08 log2FC and 0.045 ± 0.0778 log2FC, respectively. Turning to “CTCGAGGATATCAAGATCTGGCCTCGGCACTATAAAAGGAACCTCTAGCTAGCCGACTCACTATAGGGATAATCGCCCTGAGCAAAGACC”, the binding signal in experiment [1] came out at 2.93 ± 0.0918 log2FC; in experiment [2], 0.0278 ± 0.1 log2FC. The corresponding values for “CTCGAGGATATCAAGATCTGGCCTCGGCCACATAAAAGGAACCTCTAGCTAGCCGACTCACTATAGGGATAATCGCCCTGAGCAAAGACC” are 2.6 ± 0.0844 log2FC and 0.0607 ± 0.0948 log2FC.

As to “CTCGAGGATATCAAGATCTGGCCTCGGCCGCCCAGGAGGAACCTCTAGCTAGCCGACTCACTATAGGGATAATCGCCCTGAGCAAAGACC”, the binding signal in experiment [1] is -1.1 ± 0.149 log2FC; in experiment [2], 0.0116 ± 0.118 log2FC. The corresponding values for “CTCGAGGATATCAAGATCTGGCCTCGGCCGCCTACGCGGAACCTCTAGCTAGCCGACTCACTATAGGGATAATCGCCCTGAGCAAAGACC” are -0.992 ± 0.109 log2FC and 1.76 ± 0.0783 log2FC. The corresponding values for “CTCGAGGATATCAAGATCTGGCCTCGGCAAACTAAAAGGAACCTCTAGCTAGCCGACTCACTATAGGGATAATCGCCCTGAGCAAAGACC” are -0.484 ± 0.203 log2FC and 0.0456 ± 0.191 log2FC.

In the case of “CTCGAGGATATCAAGATCTGGCCTCGGCCTTTTATCGGGAACCTCTAGCTAGCCGACTCACTATAGGGATAATCGCCCTGAGCAAAGACC”, the binding signal amounted to 1.63 ± 0.0763 log2FC in experiment [1] and 0.0806 ± 0.0794 log2FC in experiment [2]. The corresponding values for “CTCGAGGATATCAAGATCTGGCCTCGGCATTTTACAGGGAACCTCTAGCTAGCCGACTCACTATAGGGATAATCGCCCTGAGCAAAGACC” are 3.08 ± 0.0772 log2FC and 0.116 ± 0.0849 log2FC.
